# Screening data: PubChem, National Center for Advancing Translational Sciences (NCATS)
# Hits are enriched below; roughly 0.28% of the tested compounds scored in any of these assays.
# Tb PFK inh-1: qHTS Assay to Find Inhibitors of T. brucei phosphofructokinase | ATP-dependent 6-phosphofructokinase (Trypanosoma brucei brucei), O15648 | T. brucei PFK, ADP-Glo luminescence | Potency, µM (doses to about 57.5 µM), for the others: at the highest dose activity, negative = inhibition, hits mostly inhibitors | actives 0.17% (n = 330,000) | AID 485367, 2010;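 also: potency is read from the fitted curve at half-maximal effect; 0% = uninhibited 1x PFK enzyme wells and -100% = no-enzyme wells; nearly all actives have a fitted effect of over 60% in size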
#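 Activity is normalized to no-enzyme wells (full inhibition) and 1.25 nM enzyme wells (no inhibition). Reaction: 0.5 mM F6P, 0.1 mM ATP, 45 min RT, ADP-Glo luminescence; concentration-response curves fitted and classed by quality.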
# PI4K2A block: qHTS for small molecular inhibitors of PI4K2A; Phosphatidylinositol 4-kinase type 2-alpha (Homo sapiens), Q9BTU6; purified PI4K2A, ADP-Glo luminescence, 1 h; stronger effect = lower value; activity change, negative = inhibition, % at 76.9 µM; actives 0.13% (n = 420,000); in the data active = activity change below about -50%; inconclusive = mostly about -30% to -49%;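 also: -100% = wells without enzyme as full effect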
# Target sequence (Q9BTU6 whole entry, looked up): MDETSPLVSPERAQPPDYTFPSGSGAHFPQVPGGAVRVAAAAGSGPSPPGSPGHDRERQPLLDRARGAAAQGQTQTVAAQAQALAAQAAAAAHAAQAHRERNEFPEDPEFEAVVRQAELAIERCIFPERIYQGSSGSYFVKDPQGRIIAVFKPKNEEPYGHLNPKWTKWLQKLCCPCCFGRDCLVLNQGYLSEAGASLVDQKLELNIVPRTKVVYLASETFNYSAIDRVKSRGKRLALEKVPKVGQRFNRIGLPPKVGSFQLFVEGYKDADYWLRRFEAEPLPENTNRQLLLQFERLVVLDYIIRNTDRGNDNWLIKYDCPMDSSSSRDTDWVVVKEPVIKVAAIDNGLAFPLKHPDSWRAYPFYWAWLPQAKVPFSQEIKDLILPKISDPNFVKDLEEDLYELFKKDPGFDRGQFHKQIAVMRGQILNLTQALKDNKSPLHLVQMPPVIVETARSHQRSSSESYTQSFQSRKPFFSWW
#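 PI4K2A activity was measured by ADP-Glo luminescence: enzyme (4 ug/mL stock) and phosphatidylinositol (1.2 mM stock) in Tris pH 7.5/MgCl2/EGTA/Triton X-100 buffer were reacted with ATP (300 microM stock) for one hour at ambient temperature.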
# PGK inhibitor: qHTS Assay to Find Inhibitors of Phosphoglycerate Kinase; PGK/GAPDH coupled, Kinase-Glo luminescence, 60 min; Potency, µM (doses to about 57.5 µM), without a hit: at the highest dose activity change, negative = inhibition, hits mostly inhibitors; actives 0.043% (n = 380,000); AID 602233, 2012; also: potency is read from the fitted curve at half-maximal effect; % is scaled to controls: 0 for no effect and ±100 for the full control effect; nearly all actives have a fitted effect of over 60% in size
#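 Luminescent ATP detection (Kinase-Glo Plus) follows a 60-minute room-temperature incubation, with wells lacking PGK as controls. Buffer: 100 mM TEA (pH 7.6), 5 mM MgCl2, 0.01% Tween-20. Coupling enzyme GAPDH (100 nM final) supplies unstable 1,3-BPG in-well.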
# Pin1 inh: qHTS Assay to Find Inhibitors of Pin1 | Potency, µM (titrated, usually from 115 µM), without a hit: at the highest dose activity, negative = inhibition, usual class: inhibitors | Pin1 FP peptide displacement, HiFluor488, 10 min | actives 0.009% (n = 390,000) | Peptidyl-prolyl cis-trans isomerase NIMA-interacting 1 (Homo sapiens), Q13526; active = well fitted inhibition curve with a large enough effect in the polarisation, with a control signal flat, not every such curve was filed as active; inconclusive = small, poorly fitted or top-dose-only effect, or effect the other way, or a change in a side signal; inactive = no such curve, though single readings can be large or run the other way; the % refers to the polarisation; also: potency is read from the fitted curve at half-maximal effect; % is scaled to controls: 0 for no effect and ±100 for the full control effect
# USP2a block: qHTS Assay for Inhibitors of Ubiquitin-specific Protease USP2a Using CHOP2 as the Reporter; Ubiquitin carboxyl-terminal hydrolase 2 (Homo sapiens), O75604; USP2 core, Ub-CHOP2 coupled fluorogenic reporter, 485/531; Potency, µM (doses to about 38.3 µM), inactives show at the top dose activity change, negative = inhibition, usual class: inhibitors; actives 0.01% (n = 330,000); AID 463254, 2010;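 also: potency is read from the fitted curve at half-maximal effect; plate controls were DMSO wells for no effect and full inhibition by NEM control for full effect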
#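 Deubiquitinase activity read as fluorescence (485/531 nm) after Ub-CHOP2 cleavage activates the enterokinase reporter on its substrate; USP2 core 10nM, Ub-CHOP2 and substrate 25nM each, 30min compound preincubation then 60min RT; data normalized to NEM, curves fitted.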
# TbPFK ATP: Tb PFK orthogonal confirmatory assay using ATP depletion (Kinase-Glo Plus) as an alternative measure of Tb PFK activity: Hit Validation; shares compounds with Tb PFK inh-1; Tb PFK enzyme, ATP depletion, Kinase-Glo Plus luminescence; Potency, µM (doses to about 57.5 µM), for inactives: top-dose inhibition; actives 47% (n = 1,100); AID 504636, 2011; calls by dose curve; also: potency is read from the fitted curve at half-maximal effect; nearly all actives have a fitted effect of over 60% in size
# Tb PFK inh-2: Inhibitors of T. brucei phosphofructokinase: Hit Validation. shares compounds with Tb PFK inh-1. AID 504637, 2011. Potency, µM (titrated, usually from 57.5 µM), inactives show at the highest dose activity change, negative = inhibition, actives largely listed as inhibitors. actives 41% (n = 1,100). purified T. brucei PFK, ADP-Glo luminescence, 45 min;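 also: potency is read from the fitted curve at half-maximal effect; plate controls were full PFK enzyme control for no effect and no enzyme control for full effect; nearly all actives have a fitted effect of over 60% in size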
# * marks the source's active call; other numbers are inactive results; i = inactive; ? = inconclusive; . = not tested or not shown. Unless noted, calls follow the shape of the dose curve; as a rule, active = well fitted curve in the direction sought with a large enough effect; inconclusive = small, poorly fitted or top-dose-only effect, or another doubt; inactive = no such curve, though single readings can be large; an effect the other way counts as inactive or inconclusive.
SMILES,Tb PFK inh-1,PI4K2A block,PGK inhibitor,Pin1 inh,USP2a block,TbPFK ATP,Tb PFK inh-2
Cc1ccc2sc(C)[n+](CCCS(=O)(=O)[O-])c2c1,27.2%,-9.8,-4.8%,-1.8%,-0.1%,.,.
NC(=O)CCN1CCN(C(=O)c2ccc3nc(Cc4cccc(Cl)c4)oc3c2)CC1,?,1.0,-2.3%,-14.2%,3.8%,12µM*,26.9µM*
COc1ccc(N=C2S/C(=C\c3ccc(N4CCOCC4)o3)C(=O)N2CCc2c[nH]c3ccccc23)cc1,?,.,.,.,2.4%,.,.
Cc1cc(C)c2c(=O)n(CC(=O)Nc3ccc(Cl)cc3)sc2n1,8.49µM*,-2.3,2.0%,0.1%,0.6%,?,3.79µM*
COC(=O)c1sc(NC(=O)c2cc(-c3ccccc3)nc3ccccc23)c(C#N)c1C,6.75µM*,-10.6,2.2%,-3.0%,-3.8%,8.49µM*,15.1µM*
Cc1cc(C)c(C)c(S(=O)(=O)N2CCC(C(=O)OCC(=O)N3c4ccccc4NC(=O)C3(C)C)CC2)c1C,?,-4.8,-3.9%,14.8%,0.6%,?,?
CCOc1ccc(NC(=O)CCc2c(C)nc3c4c(C)cc(C)nc4nn3c2C)cc1,.,-4.7,-3.3%,-6.3%,.,.,.
CC(=C\C(=O)O)/C(=C/c1ccco1)C(=O)O,0.2%,-4.9,-8.3%,-21.6%,0.8%,.,.
COc1ccc(S(=O)(=O)NNC(=O)c2cc3cc4ccccc4nc3s2)cc1,?,9.5,-1.5%,?,-3.5%,-35.1%,?
Cc1ccc(SCC(=O)Nc2ccc(S(=O)(=O)Nc3nccs3)cc2)cc1,?,-3.9,9.9%,18.0%,6.0%,.,.
O=C(O)c1cc(N/N=C/c2ccc3c(c2)OCO3)ccc1Cl,-2.9%,-11.7,-8.5%,-11.9%,-0.9%,.,.
N#Cc1c(F)cccc1NCc1cccs1,?,3.3,-6.0%,-8.2%,0.2%,?,?
CC1Sc2c(C(=O)O)c(=O)c3cc(F)c(N4CCNCC4)cc3n21 (stereo unspecified),.,-4.7,.,.,.,.,.
O=C1c2cc(CO)cc(O)c2C(=O)c2c(O[C@@H]3OC(CO)[C@@H](O)[C@@H](O)[C@@H]3O)cccc21 (stereo partly specified),.,0.1,-4.4%,10.7%,.,.,.
Clc1ccccc1CSC1=NCCCN1,-0.5%,3.5,i,-2.0%,1.5%,.,.
O=C(O)c1ccccc1NCc1cccs1,1.0%,-2.3,-1.1%,-6.6%,0.8%,.,.
Cc1cc(C)nc(/N=C(\N)c2c(O)[nH]c(=O)[nH]c2=O)n1,?,2.3,-7.1%,28.9%,8.4%,?,-16.2%
Cc1ccccc1NC(=O)CSc1ccsc1[N+](=O)[O-],26.9µM*,-10.2,?,?,1.4%,10.7µM*,16.9µM*
Cc1ccccc1C(=O)NNC(=O)C(=O)Nc1cccc(Cl)c1C,0.0%,0.5,-8.1%,0.8%,-1.6%,.,.
CC(=C\C(=O)O)/C(=C\c1cccc2ccccc12)C(=O)O,?,-0.5,-1.2%,-1.6%,0.2%,-1.1%,-1.1%
CS(=O)(=O)NNC(=O)C1Cc2c(ccc3ccccc23)O1 (stereo unspecified),?,1.0,2.1%,0.6%,5.8%,-28.4%,?
NC[C@H](O)c1ccc(O)c(O)c1,2.13µM*,?,-4.2%,?,1.4%,17.1%,-20.4%
